# High-throughput results deposited in PubChem BioAssay by National Center for Advancing Translational Sciences (NCATS).
# An excerpt weighted towards active compounds, which were near 8.2% of everything screened.
# ELG1 DNA repair: blocks ELG1-dependent DNA repair in HEK293T cells; Potency, µM (doses to about 46.1 µM), for inactives: top-dose activity change, negative = inhibition, actives largely listed as inhibitors; actives 2.3% (n = 330,000); HEK293T ELG1-luciferase reporter, luminescence, 16 h; DNA damage induced by 5-fluorouridine; AID 504467; further: on the % scale 0 is the no-effect control and ±100 the full control effect; nearly all actives have a fitted effect of over 55% in size
#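 DMSO vehicle served as the neutral condition. Each well held 2,000 cells given 5-fluorouridine plus compound; after 16 hr at 37 °C/5% CO2, ONE-Glo was added and luciferase measured 30 min later.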
# SW480 rereplic: inducers of DNA re-replication in SW480 colon cancer cells; SW480 DNA re-replication, Hoechst DNA content imaging, 48 h; Potency, µM (doses to about 46.1 µM), without a hit: at the highest dose re-replication activation, usual class: activators; actives 1.8% (n = 340,000); AID 624297; further: % of control where 0% means no effect; nearly all actives have a fitted effect of over 55% in size
#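 Hoechst fluorescence of nuclei (405 nm excitation, 500-530 nm emission) measured by plate-scanning imager after 48 hr compound exposure at 37 C; re-replication scored as increased number of nuclei with elevated intensity.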
# KB-3-1 cytotox: KB-3-1 parental cell cytotoxicity; KB-3-1 viability, CellTiter-Glo ATP luminescence, 72 h; Potency, µM (highest dose often 46.1 µM), most hits filed as cytotoxic; actives 1.4% (n = 400,000); further: on the % scale 0 is the no-effect control and ±100 the full control effect; nearly all actives have a fitted effect of over 60% in size
#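 KB-3-1 cells, DMEM (no phenol red) + 10% FBS; compound by pin transfer, 72 h, 37 °C. Readout: CellTiter-Glo luminescence after 10 min. Data normalized, curve-fitted.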
# KB-V1 cytotox: kills drug-selected multidrug resistant KB-V1 cells. Potency, µM (series often up to 46.1 µM), usual class: cytotoxic. actives 3.4% (n = 400,000). KB-V1 MDR cells viability, CellTiter-Glo, 72 h; further: on the % scale 0 is the no-effect control and ±100 the full control effect; nearly all actives have a fitted effect of over 60% in size
#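 Cells of the MDR subline KB-V1 are plated, dosed with compound at multiple concentrations, and incubated 72 h at 37 degrees C; CellTiter-Glo is then added and luminescence read after 10 min.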
# MCF10A rereplic: induces DNA re-replication in MCF 10a normal breast cells; actives 2.9% (n = 350,000); Potency, µM (titrated, usually from 46.1 µM), for the others: at the top dose activity, positive = re-replication, actives largely listed as activators; AID 624296; MCF 10A DNA re-replication, Hoechst nuclear intensity, 48 h; further: % of control where 0% means no effect; nearly all actives have a fitted effect of over 50% in size
# * marks the source's active call; other numbers are inactive results; i = inactive; ? = inconclusive; · = not tested or not shown; ! = not confirmed by another sample; [ ] = another dose, or the depositor's remark. The call rests on the fitted dose curve; in most records, active means well fitted curve in the direction sought with a large enough effect; inconclusive means small, poorly fitted or top-dose-only effect, or another doubt; inactive means no such curve, though single readings can be large; an effect the other way counts as inactive or inconclusive. Potency means the concentration at half of the fitted maximal effect.
SMILES,ELG1 DNA repair,SW480 rereplic,KB-3-1 cytotox,KB-V1 cytotox,MCF10A rereplic
Cc1c(Cl)cccc1Nc1nc(N)nc(CSc2ncccn2)n1,?,?,i,18µM*,18%
NC(=O)N/N=C/c1ccc(-c2cccc(C(F)(F)F)c2)o1,-12%,-12%,?,i,4.6µM*
COc1ccc(CCC(C)NCc2ccc(F)cc2)cc1 (stereo unspecified),-7%,-6%,i,?,13%
CN(Cc1ccc2c(c1)CCCN2C)C(=O)[C@H]1O[C@@H](n2cnc3c(N)ncnc32)[C@H](O)[C@@H]1O,·,·,i,i,·
CCCN1CCc2c(sc(NC(=O)c3ccc(S(=O)(=O)N4CCN(C(=O)OCC)CC4)cc3)c2C(N)=O)C1,?,21µM*,i,i,?
COc1cnc(-c2ccccn2)nc1Sc1ccccc1Cl,?,13µM*,?,i,?
CCOC(=O)/C=C/C(=O)OCC(=O)Nc1ccc(Cl)cn1,24%,1%,i,i,21µM*
CCOc1ccccc1NC(=O)NCc1noc2ccc(C)cc12,·,·,i,i,·
Cc1cc(Br)ccc1NC(=O)CNC(=O)Cn1ncc(Cl)c(Cl)c1=O,8%,?,5.2µM*,?,1.2µM*
O=C(Nc1ccsc1C(=O)NC1CCCCC1)c1ccccc1,-12%,3%,i,4.6µM*,12%
Cc1ccc2c(Cl)c(Cc3ccccc3)c(=S)[nH]c2n1,·,-1%,?,i,-3%
Cc1ccccc1C(O)c1ccncc1 (stereo unspecified),-5%,-1%,i,i,-14%
O=C(CCc1ccc(S(=O)(=O)NCCc2ccccc2)cc1)Nc1ccc2c(c1)OCCO2,13µM*,?,i,21µM*,?
O=C(CSc1nc2c([nH]c3ccccc32)c(=O)n1-c1ccc(Cl)cc1)N1CCCC1,·,·,i,i,·
CCOC(=O)c1c(NC(=O)C(=O)N/N=C/c2ccc(O)c(OC)c2)sc2c1CCCCC2,15µM*,1%,i,?,?
CCOC(=O)c1sc(NC(=O)CSc2nnc(C)s2)c(C(=O)OCC)c1C,?,-13%,i,1.6µM*,3%
COc1cccc(NC(=O)CSc2nc(=O)n(Cc3ccncc3)c3c2CCC3)c1,·,·,i,i,·
OC(C1=C/C(=C\c2ccncc2)c2ccccc21)c1ccncc1 (stereo unspecified),·,·,?,16µM*,·
CC(C)(C)c1nc(SCC(=O)Nc2nc3c(s2)CCCC3)c2ccccc2n1,3%,-6%,i,?,2%
Cc1ccccc1OCc1nnc(SCc2cc(=O)[nH]c3ccccc23)n1-c1ccccc1,-20%,?,?,16µM*,?
COc1ccc(/C=C2/CSC/C(=C/c3ccc(OC)c(OC)c3)C2=O)cc1OC,·,2.9µM*,4.6µM*,1.5µM*,?
COCCN(Cc1ccco1)C(=O)c1cc2c(=O)[nH]c3ccc(C)cc3c2s1,·,·,i,i,·
COc1ccccc1C=NNC(=O)NN=Cc1ccccc1OC,·,1%,i,i,-13%
COc1ccc(C(=O)N2CCc3cc(OC)c(OC)cc3C2COc2ccccc2OC)cc1 (stereo unspecified),·,·,i,i,·
O=C(Nc1ccccc1F)N1CCC(NC(=O)C23CC4CC(CC(C4)C2)C3)CC1,-1%,3%,i,i,9%
SMILES,ELG1 DNA repair,SW480 rereplic,KB-3-1 cytotox,KB-V1 cytotox,MCF10A rereplic
O=C(CSc1nc2c(cnn2-c2ccc(F)cc2)c(=O)[nH]1)Nc1ccccc1C(F)(F)F,·,·,i,i,·
CC(=O)c1c[nH]c(C(=O)NCC2CCCO2)c1 (stereo unspecified),1%,-17%,i,i,-2%
CCN(CC(=O)Nc1c(F)cccc1F)C(=O)CCc1nc2ccccc2c(=O)[nH]1,21%,29µM*,i,i,-15%
C#CNC(=O)C1(CC=C)CCNCC1,17%,-1%,i,?,-2%
COc1ccc(N(CC(=O)Nc2ccccc2OC)S(=O)(=O)c2ccc(NC(C)=O)cc2)cc1,?,18µM*,21µM*,?,13µM*
CCC(C)C(N)C(=O)O (stereo unspecified),·,-1%,·,·,-1%
CN(C(=O)CSc1nc2ccccc2n1CC(=O)N(C)c1ccc(F)cc1)c1ccccc1,·,·,i,i,·
Cn1c(-c2ccc(Br)o2)nc2ccccc21,?,5%,26µM*!,?,-3%
CCc1ccc(NC(=O)[C@H](Cc2c[nH]c3ccccc23)NC(=O)[C@@H]2Cc3ccccc3CN2)cc1,7%,16µM*,5.2µM*,?,18µM*
COC(=O)[C@@]12C[C@@H](CC(=O)NCCc3ccccc3OC)C(=O)N(Cc3cccc4ccccc34)C1=CCC(C)(C)C2,·,·,?,23µM*,·
COc1ccc(NC(=O)COC(=O)CCC(=O)c2cccs2)cc1OC,8%,20%,i,?,4%
Fc1ccccc1COc1cccc(/C=N/n2cnnc2)c1,-17%,-3%,i,13µM*,4%
CC1=Nc2cc(C(=O)NCC3CCCO3)ccc2Sc2ccc(Br)cc21 (stereo unspecified),?,?,12µM*,6.5µM*,18µM*
C=CCN1C(=O)C2(NNc3ccccc3O2)c2ccccc21 (stereo unspecified),8%,0%,?,?,?
Oc1ccc(Cl)cc1C1=Nc2ccccc2N=C(c2ccccc2)C1,·,·,i,i,·
CC1CCCN(C(=O)c2ccc3c(c2NCCO)C(=O)c2ccccc2C3=O)C1 (stereo unspecified),?,-5%,i,4.6µM*,6%
CN(C(=O)CSc1nc2scc(-c3ccccc3)c2c(=O)[nH]1)c1ccccc1,?,-31%,i,i,?
COc1ccc(C(=O)N2CCN(c3nc4cc(C)ccc4cc3C#N)CC2)c(OC)c1,?,-7%,i,?,-2%
Cc1ccc(S(C)(=O)=O)cc1C(=O)Nc1cccc(S(=O)(=O)N2CCCCCC2)c1,12µM*,-21%,?,?,4%
COc1ccc(OCCCC(=O)Nc2nc(-c3ccccn3)cs2)cc1,?,4%,?,?,4%
COc1ccc(C(CC(=O)c2ccc(C)cc2)Sc2ccccc2N)cc1 (stereo unspecified),·,·,i,i,·
CC(=O)c1cc2ccc(O)cc2oc1=O,5%,18µM*,i,i,21µM*
Cc1ccc(Cl)cc1NC(=O)c1ccccc1OCC(=O)Nc1ccc(Cl)cc1,-13%,-31%,i,i,9.2µM*
CCOc1ccccc1NC(=O)c1cc2c(=O)n(Cc3cccnc3)ccc2nc1C,·,·,i,i,·
